Sampled rows, rich in hits. Any-hit rate of the full collection: about 3.1%.
VDR inhibitor = vitamin D3 receptor (human) inhibition | AID 504847 | hit rate 0.93% among 400,000 | VDR-SRC2-3 peptide fluorescence polarization, 2 h | P11473 | Potency, µM, usual class: inhibitors
Target sequence (P11473 whole entry, looked up): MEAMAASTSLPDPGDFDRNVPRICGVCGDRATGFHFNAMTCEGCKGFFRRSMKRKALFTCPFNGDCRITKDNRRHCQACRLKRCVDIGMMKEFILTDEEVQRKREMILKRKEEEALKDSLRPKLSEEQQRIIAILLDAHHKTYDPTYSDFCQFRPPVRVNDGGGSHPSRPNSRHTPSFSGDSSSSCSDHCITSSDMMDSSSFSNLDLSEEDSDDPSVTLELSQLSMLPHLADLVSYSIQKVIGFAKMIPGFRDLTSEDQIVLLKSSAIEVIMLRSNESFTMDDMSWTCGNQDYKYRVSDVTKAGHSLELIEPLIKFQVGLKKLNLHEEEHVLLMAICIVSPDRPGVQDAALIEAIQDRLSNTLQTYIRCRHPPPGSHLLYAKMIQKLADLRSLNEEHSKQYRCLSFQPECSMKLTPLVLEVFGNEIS
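The screen uses fluorescence polarization to detect compounds that interfere with recruitment of the SRC2-3 coactivator peptide to VDR; plates are read after 2 h at room temperature.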
GCN5L2 inh = GCN5L2 (KAT2A) acetyltransferase inhibition. Q92830. GCN5L2 HAT assay, ThioGlo1 CoA-SH fluorescence. Potency, µM (highest dose often 58.9 µM), usual class: inhibitors. hit rate 0.21% among 390,000. AID 504327
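Titration-based screen in which CoA formation is detected via maleimide probe ThioGlo1 (50uM) turning fluorescent on thiol reaction; substrates H3(1-25) 75uM and acetyl-CoA 70uM, GCN5L2 20nM, 20 min incubation at room temperature.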
GLS inhibitor = glutaminase GLS (human) inhibition; GLS enzymatic activity, qHTS titration; Potency, µM (series often up to 45.5 µM), actives largely listed as inhibitors; hit rate 0.21% among 410,000; AID 624170
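Enzyme dispensed in phosphate buffer (45 mM, pH 8.2, 0.02% Tween-20), compounds pinned in, then 1 mM L-glutamine solution and the glutamate oxidase–HRP–Amplex Red mix added; fluorescence read immediately and again after 30 min at room temperature.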
PI4K2A block = blocks human PI4K2A kinase activity | Q9BTU6 | activity change, negative = inhibition, % at 76.9 µM | hit rate 0.13% among 420,000 | AID 1346378 | purified PI4K2A, ADP-Glo luminescence, 1 h; stronger effect = lower value; in the data active = activity change below about -50%; inconclusive = mostly about -30% to -49%
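Compounds are screened against recombinant PI4K2A using PI as substrate and ATP, the latter dispensed at 300 microM. Reactions run one hour at ambient temperature before ADP-Glo detection; full inhibition defined by wells lacking enzyme.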
PLK1 PBD block = blocks phosphopeptide binding to human PLK1 polo-box domain; P53350; Plk1 PBD binding of FITC phosphopeptide, fluorescence polarization; Potency, µM, hits mostly inhibitors; hit rate 2.8% among 360,000; note: series mostly up to about 57 µM; nearly all actives have a fitted effect of over 65% in size
TbPYK confirm = confirmation of Trypanosoma brucei pyruvate kinase inhibitors | recombinant TbPYK, Kinase-Glo ATP luminescence | Potency, µM (highest dose often 76.9 µM), usual class: inhibitors | hit rate 67% among 890 | shares compounds with PLK1 PBD block | AID 720569; note: nearly all actives have a fitted effect of over 70% in size
TbPYK ADP-Glo = orthogonal confirmation of Trypanosoma brucei pyruvate kinase inhibitors; Potency, µM (titrated, usually from 76.9 µM), actives largely listed as inhibitors; hit rate 62% among 890; shares compounds with PLK1 PBD block; recombinant TbPYK, ADP-Glo luminescence, 60 min; note: nearly all actives have a fitted effect of over 75% in size
Numbers stand for hits. Unless noted, calls come from the whole dose curve; as a rule, active = well fitted curve in the direction sought with a large enough effect; inconclusive = small, poorly fitted or top-dose-only effect, or another doubt; inactive = no such curve, though single readings can be large; an effect the other way counts as inactive or inconclusive.

For COC(=O)C1=C(C(=O)OC)SC2(S1)C(C(=O)OC)=C(C(=O)OC)Sc1c2ssc1=O the results were VDR inhibitor 2µM, GLS inhibitor inactive, PI4K2A block inactive, PLK1 PBD block 1.2µM, TbPYK confirm 11µM and TbPYK ADP-Glo 14µM.
For Cc1ccc(N2C(=O)NC(=O)/C(=C/c3ccc(-c4ccc(C(=O)O)c(Cl)c4)o3)C2=O)cc1 the results were VDR inhibitor inconclusive, GCN5L2 inh inconclusive, GLS inhibitor 11µM, PI4K2A block inactive, PLK1 PBD block 1.3µM, TbPYK confirm 7.1µM and TbPYK ADP-Glo 14µM.
Cc1ccc(N2C(=O)NC(=O)/C(=C\c3ccoc3)C2=O)cc1 was read as VDR inhibitor inactive, GCN5L2 inh inactive, GLS inhibitor inactive, PI4K2A block inactive, PLK1 PBD block inconclusive, TbPYK confirm inconclusive and TbPYK ADP-Glo inconclusive.
`CN1C(=O)C(=Cc2ccc(N3CCOCC3)o2)C(=O)N(C)C1=S` gave VDR inhibitor inactive, GCN5L2 inh inactive, GLS inhibitor inactive, PI4K2A block inactive and PLK1 PBD block inactive.
For CCN1C(=O)NC(=O)/C(=C\c2cn(CC(=O)N3CCCCC3C)c3ccccc23)C1=O (centres undefined) the results were VDR inhibitor inactive, GCN5L2 inh inactive, GLS inhibitor inactive, PI4K2A block inactive and PLK1 PBD block inconclusive.
Screening Cc1ccc2c(c1)=NC(=O)/C(=C/c1c(O)[nH]c(=O)[nH]c1=O)C=2 returned VDR inhibitor 79µM, GCN5L2 inh inactive, GLS inhibitor inactive, PI4K2A block inactive, PLK1 PBD block 15µM, TbPYK confirm 25µM and TbPYK ADP-Glo 22µM.
CC(C)Oc1cccc(NC(=O)c2ccccc2C(F)(F)F)c1 was read as GLS inhibitor inactive and PI4K2A block inactive.
CCOP(=O)(OCC)C(NC(=O)c1cccc(C)c1)C(Cl)(Cl)Cl (centres undefined) was read as VDR inhibitor inconclusive, GCN5L2 inh inactive, GLS inhibitor inactive, PI4K2A block inactive and PLK1 PBD block inactive.
`Cc1ccc(N2C(=O)NC(=O)/C(=C\c3cc(C)n(-c4ccc(C(=O)O)cc4)c3C)C2=O)cc1` gave VDR inhibitor inactive, GCN5L2 inh inactive, GLS inhibitor inactive, PI4K2A block inactive and PLK1 PBD block inconclusive.
Screening CCN1CCN(c2ccc([N+](=O)[O-])cc2C=C2C(=O)NC(=O)NC2=O)CC1 returned VDR inhibitor inconclusive, GCN5L2 inh inactive, GLS inhibitor inactive, PI4K2A block inactive, PLK1 PBD block 11µM, TbPYK confirm 20µM and TbPYK ADP-Glo inconclusive.
CCOP(=O)(C1=C(O)C(=O)C(C(C)(C)C)=CC1=O)c1ccccc1 (centres undefined) was read as VDR inhibitor inconclusive, GCN5L2 inh inactive, GLS inhibitor inactive, PI4K2A block inactive, PLK1 PBD block inconclusive, TbPYK confirm inconclusive and TbPYK ADP-Glo inconclusive.
CSc1ncc(/C=C2/C(=O)NC(=O)N(C)C2=O)cn1 was read as VDR inhibitor inconclusive, GCN5L2 inh inactive, GLS inhibitor inactive, PI4K2A block inactive, PLK1 PBD block 11µM, TbPYK confirm inconclusive and TbPYK ADP-Glo inconclusive.
